Assay outcomes: PubChem BioAssay, several laboratories
Rv3671c protease – Rv3671c (M. tuberculosis) protease inhibition; inhibition, % at 5.96 µM; hit rate 0.048% among 320,000; AID 2606; in the data active = inhibition above about 38%;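 note: extracellular domain of Rv3671c used as enzyme; 0% = enzyme with DMSO and 100% = no enzyme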
RecA splice inh – inhibitors of M. tuberculosis RecA intein splicing; P9WHJ3; cell-free RecA intein splicing, fluorescence; inhibition, % (no concentration beside the values); hit rate 0.75% among 290,000; in the data active = inhibition above about 30%; inconclusive = no clear call, values can overlap the other calls;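 note: 0% = vehicle wells and 100% = reference inhibitor control wells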
Mtb betalactam – beta-lactam sensitization of Mtb H37Rv. inhibition, % at 25 µM. M. tuberculosis H37Rv growth with meropenem, percent inhibition. hit rate 0.27% among 330,000; call rule not given here;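 note: growth measured after seven days incubation then overnight dye step; 0% = bacteria only wells and 100% = bacteria with antibiotic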
FBA Mtb inh – inhibits M. tuberculosis FBA enzyme. purified M. tuberculosis FBA, fluorescence read-out. hit rate 2.3% among 360,000. inhibition, % at 1 µM. P9WQA3. AID 588726; in the data active = inhibition above about 27%;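 note: 0% = vehicle and 100% = reference inhibitor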
Target sequence (P9WQA3 whole entry, looked up): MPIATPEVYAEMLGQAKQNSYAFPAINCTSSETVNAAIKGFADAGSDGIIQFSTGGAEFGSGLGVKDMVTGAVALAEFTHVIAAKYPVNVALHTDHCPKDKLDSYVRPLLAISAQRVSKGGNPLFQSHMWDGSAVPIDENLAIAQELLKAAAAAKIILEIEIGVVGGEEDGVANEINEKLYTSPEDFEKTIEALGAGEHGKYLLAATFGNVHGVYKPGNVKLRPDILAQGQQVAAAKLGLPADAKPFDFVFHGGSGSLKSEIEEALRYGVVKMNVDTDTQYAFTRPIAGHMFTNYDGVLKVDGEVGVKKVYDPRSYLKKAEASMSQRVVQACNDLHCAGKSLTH
GDH-TPI inh – GDH-TPI coupled enzyme inhibition counter-screen | GDH-TPI coupled enzyme counterscreen, NADH absorbance | AID 588335 | hit rate 1.2% among 360,000 | inhibition, % at 4.8 µM; in the data active = inhibition above about 30%;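 note: 0% = DMSO wells and 100% = wells lacking the enzyme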
Mtb UGM inh – inhibitors of M. tuberculosis UDP-galactopyranose mutase; inhibition, % at 10 µM; purified UGM, fluorescence polarization probe displacement; AID 504406; hit rate 0.06% among 320,000; P9WIQ1; in the data active = inhibition above about 10%, passing the limit was not always enough; inconclusive = no clear call, values can overlap the other calls
Numbers without * were called inactive; u = inconclusive; x = no result shown; + = active, no number. Shown are actives, neighbours in structure and some others; about 4% of the full set was active somewhere.

SMILES | Rv3671c protease | RecA splice inh | Mtb betalactam | FBA Mtb inh | GDH-TPI inh | Mtb UGM inh
O=C1Nc2ccccc2/C1=C/c1cnc[nH]1 | -1 | 3 | -5 | -6 | 31* | -3
Cc1c(/C=N/NC(=O)c2cc(Br)ccc2O)c(=O)n(C)c(=O)n1C | -2 | -3 | 8 | 0 | 31* | 0
COc1ccccc1[C@H]1C(c2cccc(Cl)c2)=NN(c2ccccc2)[C@@H]1CO | x | x | x | 46* | 9 | x
CN(C)c1ccc(C2Nc3ccccc3C(=O)N2CCN2CCNC2=O)cc1 (stereo not drawn) | 4 | 0 | -8 | 5 | 7 | 3
CCOc1ccccc1N1C(=O)NC(=O)/C(=C/c2ccc3c4c(cccc24)CC3)C1=O | -10 | 2 | -2 | 38* | 24 | -4
CC(=O)N1N=C(c2cccc(NS(C)(=O)=O)c2)CC1c1cccs1 (stereo not drawn) | 0 | 1 | 3 | 6 | 65* | -3
Nc1ccc2nc(CCCCCCCCc3nc4ccc(N)cc4[nH]3)[nH]c2c1 | 9 | 5 | 4 | 6 | 3 | 1
O=C(COc1ccc2c3c(c(=O)oc2c1)CCC3)NCc1ccncc1 | 5 | -1 | 1 | 20 | 9 | -4
O=C(O)c1ccc(/C=N/NC(=O)c2cc3c(ccc4ccccc43)o2)cc1 | -5 | -6 | 11 | -2 | 57* | 1
CCOC(=O)c1cc2c(=O)n3ccccc3nc2n(CCCOC)c1=NC(C)=O | 0 | x | 1 | + | 19 | 3
Cc1sc(=NC(=O)c2ccco2)n(C)c1-c1ccc(Cl)cc1 | -1 | 4 | 2 | 5 | 52* | 3
Cc1c(C)c2ccc(OCC(=O)N3CCC(C(=O)O)(c4ccccc4)CC3)cc2oc1=O | 8 | x | 0 | 140* | 14 | 1
O=C(CSc1nncn1-c1cccnc1)Nc1cccc([N+](=O)[O-])c1 | -5 | -2 | -4 | 0 | 2 | 1
COc1cc(/C=N\NC(=O)c2c(C)nc3cc(C)ccn23)ccc1O | -4 | -3 | 2 | 4 | 29 | 0
O=C(O)CCC(=O)Nc1ccc(N=Nc2ccccc2)cc1 | x | 2 | x | -4 | 21 | x
O=C(N/N=C/c1ccc(N2CCOCC2)cc1)c1ccccn1 | -8 | 0 | 99 | 3 | 67* | 0
Cc1cccc(-c2sc(Nc3ccccc3)n[n+]2-c2ccc(F)cc2)c1 | -2 | 0 | 5 | -1 | 8 | -1
CCN1C(=O)c2cccc3c(N)ccc(c23)C1=O | 23 | -190 | -3 | -6 | 5 | 37*
CCOC(=O)C(=O)/C(C#N)=C/Nc1ccc(Cl)cc1 | 14 | -2 | 18 | 4 | 5 | 3
O=C(CCCN1C(=O)S/C(=C\C=C\c2ccccc2)C1=O)Nc1ccc(C(=O)O)cc1 | -35 | 30* | -1 | 4 | 19 | 1
CCOC(=O)C(=CNc1cc(C)ccc1[N+](=O)[O-])C(=O)OCC | -6 | 1 | 3 | -3 | 10 | 0
O=C(O)c1sc2cc(C(F)(F)F)cnc2c1-c1ccccn1 | 11 | 1 | 2 | 146* | 12 | 1
COC(CNC(=O)c1coc2nc3ccccc3nc12)OC | -9 | -8 | 7 | 120* | 29 | 0
C=CCn1c2ccccc2c(=O)c2cc(C#CC[C@@H](C)O)ccc21 | -25 | x | 24 | + | 13 | 4
CCNc1nc(C)nc2c1cnn2C | x | x | x | -5 | 3 | x
SMILES | Rv3671c protease | RecA splice inh | Mtb betalactam | FBA Mtb inh | GDH-TPI inh | Mtb UGM inh
CC(C)C(=O)Nc1nnc(SCC(=O)Nc2ccc3c(c2)OCO3)s1 | 3 | -1 | -3 | 0 | 2 | 3
COC(=O)/C=C1/S/C(=N/N=C/c2ccco2)NC1=O | 12 | x | 94 | -6 | 21 | -3
CC(Sc1nc2ncc(Cl)cc2[nH]1)C(=O)c1c(N)n(C)c(=O)n(C)c1=O (stereo not drawn) | 3 | -2 | 7 | -3 | 3 | 3
COc1ccc(-c2nc(=S)c3c(n2CCN2CCOCC2)CC(C)(C)OC3)cc1 | -14 | 2 | 1 | -1 | 38* | 1
CCc1noc(C)c1C(=O)Nc1nc(-c2cc(OC)ccc2OC)cs1 | -8 | -1 | -2 | -2 | 9 | -2
CC(=O)c1cccc(OCC(=O)N2CCN(c3ccc(C(F)(F)F)cn3)CC2)c1 | -7 | -1 | -1 | 3 | -2 | -6
CCCCn1c(N)c(N(C(=O)CSc2nncn2-c2ccccc2C)C2CCCC2)c(=O)[nH]c1=O | x | x | x | 2 | -7 | x
CSc1ccc(Cn2c(C)c(C(=O)NCc3cccc(Cl)c3)sc2=O)cc1 | x | x | x | 2 | 6 | x
